CDC25B CDK2 inh: primary biochemical HTRF screen for blockers of M-phase inducer phosphatase 2 binding to CDK2/cyclin A; HTRF CDC25B-CDK2/CyclinA binding, anti-His/anti-Flag; stronger effect = higher value; z-score (concentration not given with the values); 0.72% of 94,000 active; AID 1259370, 2018; in the data active = z-score above about 3.2
TAR Tat displ: TAR RNA-Tat peptide displacers, HIV-1, primary screen, biochemical, FRET, FAM/TAMRA-labeled Tat; HIV-1 TAR RNA, Tat peptide displacement FRET; stronger effect = higher value; z-score (test concentration not listed); 0.6% of 100,000 active; AID 1259389, 2018; active = z-score of 3 or more in at least 2 runs
Starred values were filed as active, the others as inactive; . = no result given; + = active, no number; ! = repeats disagree. Most compounds without a hit are left out; they make up all but 0.86% or so of the library.

SMILES	CDC25B CDK2 inh	TAR Tat displ
COc1ccc2c(c1OC)C(=O)O[C@@H]2[C@H]1c2c(cc3c(c2OC)OCO3)CCN1C	-1.4	4.3
Cc1nonc1NC(=O)N1CCOCC1	-1.4	1.3
CCC(C(=O)Nc1cccc(F)c1)n1nc(C)c2sc3ccccc3c2c1=O (configuration not stated)	-1.5	2.6
Cn1c(SCc2nc3ccccc3[nH]2)nc(=O)c2ccccc21	0.89	.
O=S(=O)(c1ccc2ccccc2c1)N1CCN(Cc2ccc3c(c2)OCO3)CC1	-0.97	9*
COc1cc(C2CC(=O)N3CN(Cc4ccccc4)CSC3=C2C#N)ccc1O (configuration not stated)	4*	-0.46
O=C(O[C@@H]1Cc2c(O)cc(O)cc2O[C@@H]1c1cc(O)c(O)c(O)c1)c1cc(O)c(O)c(O)c1	.	25*
CCOCCOC(=O)C1=C(C)NC2=C(C(=O)CC(c3cccs3)C2)C1c1cccc(O)c1 (configuration not stated)	-0.65	0.44
O=C1CN(Cc2ccccc2F)S(=O)(=O)c2ccccc2N1Cc1ccc(F)cc1	.	2.7
COc1ccccc1NCc1nc2ccccc2n1CCOc1ccccc1	-0.85	1.1
COc1ccc(N)cc1-n1c(C)ccc1C	1.9	10*
CCN(CC)c1ccc(NC(=O)CSc2ccsc2[N+](=O)[O-])c(C)c1	3.8	12*
COc1cc(OC)cc(-c2nnc(Cc3c(F)cccc3Cl)o2)c1	0.11	-0.71
COc1cc(C2OC(c3cc(C4CC4)nc4ccccc34)=NN2C(C)=O)ccc1OC(C)=O (configuration not stated)	.	0.93
CC(C)CCNC(=O)c1cnn2c3c(cnc12)CCCC3	.	-0.49
CNC(=O)c1cc(=O)n(CC(=O)Nc2sc3c(c2C(=O)OC)CCC3)c2ccccc12	.	8.3*
OCCNC(=S)Nc1ccc2nc3c4ccccc4c4ccccc4c3nc2c1	21*	.
CCc1nn(C(CC)C(=O)NC(C)C)c(=O)c2cc3oc(C)cc3n12 (configuration not stated)	-0.16	0.24
O=C(O)c1cc(O)c(O)c(O)c1	.	6.8*
CC1(C)CC(=O)C2=C(C1)NC1=C(C(=O)c3ccccc31)C2c1cccs1 (configuration not stated)	-0.39	0.71
COc1ccc(C2=C(C#N)C(=C(C#N)C#N)NC(c3ccc(OC)cc3O)=C2)cc1	-2.2	.
Cc1ccc2nc(Nc3nc4c(c(=O)[nH]3)CCCC4)nc(C)c2c1	10	0.36
COc1ccc(C2CC(=O)N3CN(Cc4ccco4)CSC3=C2C#N)cc1 (configuration not stated)	3.2*	1.8
N#Cc1c(NC(=O)c2cc3ncc(Br)cn3n2)sc2c1CCCC2	0.64	7.3*
O=C(COc1ccc(Br)cc1)Nc1ccc(-n2cnnn2)cc1	-0.52	2.1
SMILES	CDC25B CDK2 inh	TAR Tat displ
CN(C)CCn1c2ccccc2n2cc(-c3ccc(F)cc3)nc12	-1.9	-1.2
COc1ccc(-c2cc(-c3ccc(OC)cc3)c3c(N)c(C(=O)c4ccc(Cl)c(Cl)c4)sc3n2)cc1	-3.5	.
CCN(CC)Cc1ccc(O)c2ncccc12	13*	1.3
COc1cc(C2CC(=O)N3CN(c4ccc(C)c(C)c4)CSC3=C2C#N)ccc1O (configuration not stated)	0.52	1.6
CCOc1cc(CNc2ccc3[nH]c(=O)[nH]c3c2)cc(Br)c1OCC	-1.7	0.85
O=C(O[C@@H]1Cc2c(O)cc(O)cc2O[C@@H]1c1ccc(O)c(O)c1)c1cc(O)c(O)c(O)c1	.	29*
C=CCOC(=O)C1=C(C)Nc2[nH]c(=O)[nH]c(=O)c2C1c1ccc(CC)cc1 (configuration not stated)	-1.7	.
CC(=O)NS(=O)(=O)c1ccc(NC(=O)CCN2C(=O)/C(=C/c3ccccc3)SC2=S)cc1	-2.5	.
CSc1ccc(/C=C/c2nc(=O)c3ccccc3o2)cc1	-0.74	-0.65
O=C(Cn1cnc2nc3c(cc2c1=O)CCCC3)NCc1ccc2c(c1)OCO2	.	1.3
Cc1ccc(-c2nnn3c2nc(NCc2ccco2)c2ccccc23)cc1	-2	1.2
N#CC1=C2SCN(c3ccc(Cl)cc3)CN2C(=O)CC1c1cccs1 (configuration not stated)	6.3*	-0.61
CC(=C/C(=O)O)/C(=C\c1cccnc1)C(=O)O	-1.3	.
O=C(Nc1ccccc1)Nn1cnnc1	-0.44	.
Cn1c(C(=O)NCc2ccccn2)cc2c(=O)n3ccccc3nc21	-0.05	.
CCn1c2ccccc2c2cc(CN3CCN(S(C)(=O)=O)CC3)ccc21	0.07	0
CCOP(=O)(OCC)C(C)(CC)NC(=S)Nc1c(C)cc(C)cc1C (configuration not stated)	-3.4	.
O=C(O)C1C2CC=CC2c2cc(Br)cc3c2N1CC1CC=CC31 (configuration not stated)	4.9*	20*
O=C(NC1CC1)c1ccc(NC(=O)c2nsc3ccccc23)cc1	-3.1	2.2
O=c1cccc2ccc(O)c(O)c2c1O	.	25*
Cc1ccc(-c2cnc(C3CC3)o2)cc1S(=O)(=O)Nc1ccc2c(c1)OCO2	.	1.7
O=C(NCCN1CCCCC1)NC1COc2ccccc2C1 (configuration not stated)	.	0.21
COc1cc(NC(=O)COc2ccc(-n3cnnn3)cc2)c(OC)cc1Cl	-8.2	4.6*
COc1cc(O)c2c(c1)C(=O)c1cc(C)cc(O)c1C2=O	.	1.8
O=c1c2oc3nc4c(cc3c2ncn1Cc1ccc(Cl)cc1)CCCC4	.	-0.28
SMILES	CDC25B CDK2 inh	TAR Tat displ
CCOC(=O)c1nn(-c2ccc(Cl)cc2)c(=O)c2c(N)scc12	18*	-3
Cc1cccnc1NC(=O)C1CC(=O)OC12CCCCC2 (configuration not stated)	14*	1.2
Cc1cc(C)cc(NC(=O)CSc2nc3nc(C)ccc3o2)c1	.	2.5
Cc1ccc(C(=O)Nc2ccc(S(=O)(=O)O)c3cc(S(=O)(=O)O)cc(S(=O)(=O)O)c23)cc1NC(=O)c1cccc(NC(=O)Nc2cccc(C(=O)Nc3cc(C(=O)Nc4ccc(S(=O)(=O)O)c5cc(S(=O)(=O)O)cc(S(=O)(=O)O)c45)ccc3C)c2)c1	4.7*	-11
C[C@H]1c2cccc(O)c2C(O)=C2C(=O)[C@]3(O)C(O)=C(C(N)=O)C(=O)[C@@H](N(C)C)[C@@H]3[C@@H](O)[C@@H]21	-0.66	24*
C=CCN1C(C(=O)c2ccccc2)=C(NC(=O)CN2C(=O)CCC2=O)c2ccccc2S1(=O)=O	-2.5	-0.34
O=c1cc(CSc2nnc(-c3ccc(Cl)cc3)o2)nc2sc(C3CC3)nn12	-2.2	14*
CCOc1ccc(CN2CCN(Cc3ccc4c(c3)OCO4)CC2)cc1	8.4*	1.1
O=c1c(O)c(-c2cc(O)c(O)c(O)c2)oc2cc(O)cc(O)c12	-0.86	38*
CCOC(=O)c1cn(CC(N)=O)c2nc(C)ccc2c1=O	.	0.3
CCCC(CCC)C(=O)Nc1c(C)nc2ccccn2c1=O	.	1.8
COC(=O)C1=C(OC(=O)c2ccc(C)cc2)c2ccccc2S(=O)(=O)N1C(C)C	-0.27	-0.09
Cc1sc(-n2cccc2)c(C(C)NC(=O)Nc2ccccc2Cl)c1C (configuration not stated)	1.9	-0.17
O=C(Nc1ccc2oc(-c3ccc(F)cc3)nc2c1)c1ccc([N+](=O)[O-])o1	0.59	2.4
Cc1cccc(C2C(C#N)=C3N=C(N)c4ccccc4N3C3=C2C(=O)CCC3)c1 (configuration not stated)	-1.6	1
CCOc1cccc(-c2nc3c(c(=O)[nH]2)Cc2cc(Br)ccc2O3)c1O	-1.3	4
Cc1sc2ncn(CC(=O)N3CCOCC3)c(=O)c2c1S(=O)(=O)N1CCOCC1	-1.5	2.3
COc1ccc(-c2csc(C)n2)cc1S(=O)(=O)NCc1cccs1	.	0.49
Cn1cnc(S(=O)(=O)N2CCCC(c3nnc(C(=O)Nc4ccc(F)cc4)s3)C2)c1 (configuration not stated)	.	1.2
CC1CCCCC1NC(=O)C1(C)Cn2c(cc3occc32)C(=O)N1c1ccc(Cl)cc1 (configuration not stated)	.	7.6*
FC(F)(F)C(=C(NC(=S)N1CCCCCC1)C(F)(F)C(F)(F)F)C(F)(F)F	5.7*	.
COc1ccc2nc3c(cc2c1)c(N)nn3C(=O)c1cc(Br)ccc1Cl	-1.1	1.7
CCCSc1nc2c(c(=O)[nH]1)C(c1ccc(O)c(O)c1)CC(=O)N2 (configuration not stated)	7.8*	8.5*
CCS(=O)(=O)c1ncc(Cl)c(C(=O)Nc2sc3c(c2C(=O)NC)CCCC3)n1	-0.1	2.2

Screens as filed in PubChem.
